The values that follow come from PubChem BioAssay AID2177 (The Scripps Research Institute Molecular Screening Center, 2009).

Each structure is given as a SMILES string. The whole screen tested about 320,000 compounds, of which about 1,200 (0.38%) were called active.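 The calls were made as follows: active = inhibition above the screen-wide mean plus 3 SD, limit set per campaign (cut at about 26% in these data); inactive = the rest.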 Only a selection was taken, and actives are over-represented in it overall.

The target in the experiment is Acyl-protein thioesterase 2 (Homo sapiens) (UniProt O95372). In words: inhibition of human lysophospholipase 2 – biochemical, fluorescence polarization, FP-Rh probe ABPP, counter-screen for PME1 inhibitor project, primary screen (AID 2177).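 Also: 0% = LYPLA2 with DMSO and 100% = wells lacking LYPLA2 enzyme.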 As to conditions: recombinant LYPLA2, FP-Rh probe fluorescence polarization; at 5.9 µM; hits give high values. For orientation: In fluorescence polarisation assays a small probe gives low polarisation when free and higher when bound to something large.
Chain of Acyl-protein thioesterase 2 (Homo sapiens) (O95372 whole entry, looked up): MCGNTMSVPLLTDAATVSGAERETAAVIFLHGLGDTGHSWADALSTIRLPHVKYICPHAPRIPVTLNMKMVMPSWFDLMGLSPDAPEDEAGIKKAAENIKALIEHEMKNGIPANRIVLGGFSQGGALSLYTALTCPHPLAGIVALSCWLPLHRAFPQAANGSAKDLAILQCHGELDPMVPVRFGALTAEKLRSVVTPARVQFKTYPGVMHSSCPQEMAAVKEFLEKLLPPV
For `O=C(c1ccco1)N1CCN(C(=S)Nc2cc(F)cc(F)c2)CC1`, the inhibition is 33.1% (active). Turning to `NS(=O)(=O)c1ccc(N=Nc2c(O)[nH]c3ccc(Br)cc23)cc1`, the inhibition was 1.06% (inactive). For `CCCCC[C@H]1CN(C2CCCCC2)C(=O)[C@@H]1CC(=O)NCc1ccc(OC)cc1` the value was -3.9% (inactive); for `Cn1cc(CNC(=O)c2ccc(OC3CCN(Cc4ccccn4)CC3)cc2)cn1`, 11% (inactive). As for `CN(CCC(=O)Nc1cc(S(=O)(=O)N(C)C)ccc1Cl)CC(=O)Nc1ccc(F)cc1`, the inhibition was -4.23% (inactive). With `CCN(CC)C(=O)CSc1nnc(C2CCCCC2)o1` the figure was 6.58% (inactive); with `Cc1ccccc1OCC(O)CN1CCN(c2ccccn2)CC1` (centres undefined), -3.92% (inactive); with `Cc1sc2ncnc(N3CCC(C(=O)Nc4ccc(F)cc4Cl)CC3)c2c1C`, -1.19% (inactive). For `CCc1ccc(NC(=O)c2ccc(Cn3cc([N+](=O)[O-])cn3)cc2)cc1` the value was 32% (active); for `CCN(CC)CCCNC(=O)Cn1cnc2sc(C)c(S(=O)(=O)N3CCN(c4ncccn4)CC3)c2c1=O`, 4.51% (inactive). For `COc1ccccc1CNC(=O)C1CCN(S(=O)(=O)c2ccc3c(c2)CC(C)N3C(=O)C2CC2)CC1` (centres undefined) the value was 14.5% (inactive); for `O=C(N/N=C/c1cccc(OC(=O)c2ccc([N+](=O)[O-])cc2)c1)c1cccnc1`, -5.79% (inactive).

As for `CN=C1S/C(=C\c2c(OC)cc(OC)cc2OC)C(=O)N1C`, the inhibition was -0.06% (inactive). With `O=C(Nc1ccccc1N1CCOCC1)c1ccncc1` the figure was -4.72% (inactive); with `c1ccc(CSc2ncnc3c2sc2nc(N4CCOCC4)c4c(c23)CCCC4)cc1`, 1.88% (inactive). With `Cn1nc(C(F)(F)F)c(C(=O)Nc2cccc(C(F)(F)F)c2)c1SCc1ccc(Cl)cc1` the figure was -39.3% (inactive); with `Cc1ccc(C(c2sc3nc(C)nn3c2O)N2CCN(c3ccccc3)CC2)cc1` (centres undefined), 1.64% (inactive); with `O=C(COc1ccc(S(=O)(=O)Nc2cccc(C(F)(F)F)c2)cc1)N1CCOCC1`, 2.78% (inactive). For `CCC(CC)COC(=O)C1=C(C)NC(=O)NC1c1ccc([N+](=O)[O-])cc1` (centres undefined) the value was 28.8% (active). On to `O=C1C2CCCN2C(=O)N1CCCCN1CCN(c2cccc(C(F)(F)F)c2)CC1` (centres undefined), for which the inhibition is 64.2% (active). For `COc1ccc(/C=C/C(=O)Nc2c(C)nn(C)c2C)cc1COc1ccc(Br)cc1` the value was -4.58% (inactive); for `O=C(COc1ccc(NC(=O)c2ccccc2[N+](=O)[O-])cc1)c1ccc(F)cc1`, 43.8% (active). With `CC(C)NC(=O)CSc1nnc(COc2ccccc2Cl)o1` the figure was 1.63% (inactive); with `O=C(CN1CCN(C(=O)c2ccco2)CC1)Nc1ccc2c(c1)OCO2`, -2.14% (inactive); with `CC(=O)Nc1ccc(NC(=O)CN2C(=O)COc3ccc(S(=O)(=O)N4CCCCC4)cc32)cc1`, -8.84% (inactive). For `Cc1ccc(/C=C/C(=O)OCC(=O)Nc2cccnc2Cl)cc1` the value was 7.22% (inactive); for `Cc1ccccc1NC(=O)Cc1nc(COC(=O)c2cccnc2Cl)cs1`, 2.11% (inactive); for `CC(=O)c1ccc(N2CCN(C(=O)C3CCN(S(=O)(=O)c4ccc5c(c4)CC(C)N5C(=O)C4CC4)CC3)CC2)cc1` (centres undefined), 75% (active).

For `COC(=O)c1sc(=S)n(-c2ccc(Cl)cc2)c1C`, the inhibition is 1.95% (inactive). For the molecule `O=C(Nc1cccc2ccccc12)N1CCN(Cc2ccc3c(c2)OCO3)CC1`, the inhibition was 1.22% (inactive). With `CCN1C(=O)[C@H]2[C@@H](c3ccc(-c4ccc(OC)cc4)cc3)N[C@@](Cc3ccccc3)(C(=O)OC)[C@H]2C1=O` the figure was 6.99% (inactive). For `COc1ccc(C(C#N)Nc2ccc(C)cc2)cc1` (centres undefined) the value was 29.2% (active); for `Cc1nn(CC(=O)Nc2ccc3c(c2)OCO3)c(C)c1[N+](=O)[O-]`, 3.02% (inactive). For `O=C(CCCN1C(=O)c2cccc3cccc(c23)C1=O)N1CCN(Cc2ccc3c(c2)OCO3)CC1`, the inhibition is 64.2% (active). With `COC(=O)c1ccc(S(=O)(=O)N(CCO)Cc2ccccc2)n1C` the figure was 7.11% (inactive). For `CCc1nnc(NC(=O)CSc2nnnn2-c2cccc(C(C)=O)c2)s1` the value was 0.16% (inactive). For `CC/C(Cc1ccccc1)=N/NC(=O)CCn1nnc2ccccc21` the value was 9.11% (inactive).

As for `CC(=O)c1cc2c(cc1N)OCO2`, the inhibition was -2.04% (inactive). With `C[N+]1(CC(O)COc2ccccc2)CCN(C(=O)c2ccc([N+](=O)[O-])cc2)CC1` (centres undefined) the figure was -1.46% (inactive); with `Oc1c(C(c2cccs2)N2CCN(c3ccc(F)cc3)CC2)sc2ncnn12` (centres undefined), -5.69% (inactive); with `Cc1cccc(C)c1OCC(O)CN1CCCCC1` (centres undefined), -4.51% (inactive). With `N#CCc1ccc(OC(=O)c2cccnc2)cc1`, the inhibition was -0.53% (inactive). With `O=C(COc1ccc(Cl)cc1)N1CCN(S(=O)(=O)c2ccc(Cl)cc2)CC1` the figure was -0.85% (inactive); with `Cc1nn(-c2ccccc2)c2c1c(C)c(CCC(=O)NCC1CCCO1)c(=O)n2C` (centres undefined), 0.8% (inactive). With `COC(=O)c1ccccc1NC(=O)CN(Cc1ccccc1)S(C)(=O)=O` the figure was -8.82% (inactive); with `N#Cc1ccc(OCc2nnc(-c3ccc([N+](=O)[O-])cc3)o2)cc1`, 32.3% (active); with `Cc1cc(C)n(CC(=O)Nc2ccc([N+](=O)[O-])cc2)n1`, -3.9% (inactive).

With `CC(=O)Nc1cccc(-c2csc(Nc3cccc(C)n3)n2)c1`, the inhibition is 2.92% (inactive). As for `COc1ccc([N+](=O)[O-])cc1C1NN=C(c2cccc3ccccc23)S1` (centres undefined), the inhibition was 7.57% (inactive).

As for `O=P(O)(CP(=O)(c1ccccc1)c1ccccc1)c1ccccc1O`, the inhibition was -2.71% (inactive). For `COC(=O)c1cc(NC(=O)c2cccnc2)ccc1N1CCOCC1` the value was 2.91% (inactive); for `CCN(CC)c1ccc(C(=O)NNC(=O)CCc2nc3ccccc3c(=O)[nH]2)cc1`, 26.9% (active); for `Cc1ccccc1N1CCN(CCCN2C(=O)C3CCCCN3C2=O)CC1` (centres undefined), -1.82% (inactive). With `O=C(CSc1nnc(-c2ccc([N+](=O)[O-])cc2)o1)Nc1ccccn1` the figure was 0.49% (inactive); with `Cc1nn(Cc2ccccc2)c(C)c1CNC(=O)c1ccc(F)c(S(=O)(=O)N2CCOCC2)c1`, 29.7% (active); with `O=C(COC(=O)c1ccccc1)Nc1ccccc1Sc1ccccc1`, -10.2% (inactive). With `COC(=O)c1cccc(-n2[nH]nnc2=S)c1` the figure was -1.32% (inactive). Consider `Cc1nc([N+](=O)[O-])cn1CC(=O)Nc1ccc2c(c1)OCO2`, for which the inhibition is 27.6% (active). Consider `O=C(O)CC(Cc1ccccc1)C(=O)Nc1ccc([N+](=O)[O-])cc1` (centres undefined), for which the inhibition was -0.26% (inactive). Take `N#CCSc1nn(-c2ccc(F)cc2)c(=S)s1`: the inhibition is -7.24% (inactive). For `COc1ccc(OC)c(NC(=O)c2cccc(S(=O)(=O)N3CCN(C(C)=O)CC3)c2)c1` the value was -0.81% (inactive); for `CCC(=C/c1sc2ccc3ccccc3c2[n+]1C)/C=C1\Sc2ccc3ccccc3c2N1C`, 40.1% (active); for `COC(=O)c1ccc(CN2CCCC(C(=O)Nc3cccc(-n4cnnn4)c3)C2)cc1` (centres undefined), 2.89% (inactive). For `CC(C)C1Nc2c(C(=O)O)cccc2C(Nc2ccccc2C(=O)O)C1(C)C` (centres undefined) the value was 1.52% (inactive); for `COc1ccc(N2CCN(C(=O)COc3ccc4c(C)cc(=O)oc4c3)CC2)cc1`, 11.7% (inactive). Take `O=C(CN1C(=O)CSc2ncccc21)N1CCOCC1`: the inhibition is -0.09% (inactive). With `COc1ccc(NC(=O)CC2SC(N3CCCCC3)=NC2=O)cc1OC` (centres undefined) the figure was -2.51% (inactive). For `CCCCCCOc1ccc(OC(=O)c2cccnc2)cc1` the value was 49.8% (active); for `O=C(c1cccs1)C1C(c2ccc(Br)cc2)NC(=S)NC1(O)C(F)(F)F` (centres undefined), -1.56% (inactive).

For `CCOc1ccc(N2CC(C(=O)NCCN3C(=O)S/C(=C\c4cccnc4)C3=O)CC2=O)cc1` (centres undefined), the inhibition was 6.19% (inactive). For `CSc1cccc(NC(=O)CN2C(=O)COc3ccc(S(=O)(=O)N4CCOCC4)cc32)c1` the value was 35.7% (active); for `O=C(Nc1ccc(N2CCN(C(=O)c3ccccc3)CC2)c(Cl)c1)c1ncn[nH]1`, 14.6% (inactive); for `O=C1/C(=C\c2ccccc2Cl)SC(=S)N1CCC(=O)N1CCCc2ccccc21`, -1.32% (inactive). For `O=c1[nH]n(-c2ccc([N+](=O)[O-])cc2)c(=O)c2ccccc12` the value was 33.6% (active). Regarding `Cc1ncc([N+](=O)[O-])n1CCOC(=O)c1ccc(Br)cc1`, the inhibition is 4.52% (inactive). Regarding `O=C(CCCN1C(=O)CSc2ncccc21)N1CCN(c2cccc(C(F)(F)F)c2)CC1`, the inhibition was 63.4% (active). Consider `Cc1cc(C)c(C#N)c(SCc2[nH]nc3c2C(c2ccccc2)C(C#N)=C(N)O3)n1` (centres undefined), for which the inhibition is 55.3% (active). For `Cc1ccsc1/C=C1\SC(N2CCOCC2)=NC1=O` the value was 1.19% (inactive); for `COc1ccc(C2=NOC3(CC(=O)N(c4ccc(Cl)cc4)C3=O)C2)c(OC)c1` (centres undefined), 7.09% (inactive). For `Cc1nc([N+](=O)[O-])cn1CC(=O)Nc1ccc(Cl)cc1` the value was 35.7% (active); for `COc1ccc(/C=N/NC(=O)c2ccc(Cl)cc2)cc1COC(C)=O`, -4.59% (inactive); for `Cc1ccc(C(=O)Cn2cc([N+](=O)[O-])nc2C)cc1`, 14.3% (inactive). With `CCC(Cc1ccccc1)NS(=O)(=O)c1ccc2c(c1)NC(=O)CS2` (centres undefined) the figure was 1.66% (inactive); with `O=C(CCCN1C(=O)C2C3C=CC(C3)C2C1=O)N1CCN(c2ccccc2)CC1` (centres undefined), -3.87% (inactive); with `O=C(CC1SC(N2CCCC2)=NC1=O)Nc1ccc(C(=O)NCCc2ccc(F)cc2)cc1` (centres undefined), 34.5% (active). `COc1cccc(OC)c1C(=O)NC(=S)Nc1ccc(N2CCOCC2)c(Cl)c1`: the inhibition is -0.51% (inactive).

As for `O=S(=O)(/N=C(/Nc1ccccc1)c1ccccc1)c1cccs1`, the inhibition was 1.19% (inactive).

Take `CCC(NC(=O)C1CCCC1)c1ccc(C)cc1` (centres undefined): the inhibition is 0.26% (inactive). With `O=C(NC(Cc1ccccc1)C(=O)O)/C(=C\c1ccccc1)NC(=O)c1ccco1` (centres undefined) the figure was 1.3% (inactive); with `CC(C)OCCCNC(=O)CN1C(=O)/C(=C/c2ccccc2F)Oc2ccccc21`, -0.43% (inactive). For `COc1ccc(NC(=O)CN2C(=O)COc3ccc(S(=O)(=O)N4CCOCC4)cc32)cc1` the value was 7% (inactive); for `O=C(c1ccc(OC2CCN(Cc3ccccn3)CC2)cc1)N1CCCCCC1`, 3.95% (inactive); for `CC(OC(=O)CCC(=O)c1ccccc1)C(=O)Nc1ccc(F)cc1` (centres undefined), -5.12% (inactive).

As for `Nc1nc(SCC(=O)Nc2ccc(Cl)cc2C(F)(F)F)n[nH]1`, the inhibition is 9.87% (inactive).

One may read the inhibition as the drop in the measured response relative to a control, in per cent.
